Rows were chosen to be rich in hits. Some 19% of all compounds tested hit in one or more screens of this group.
KB-3-1 cytotox = kills parental KB-3-1 adenocarcinoma cells | KB-3-1 viability, CellTiter-Glo ATP luminescence, 72 h | Potency, µM (highest dose often 46.1 µM), hits mostly cytotoxic | hit rate 1.4% among 400,000 | AID 1347075; also: nearly all actives have a fitted effect of over 60% in size
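Cytotoxicity in the drug-sensitive parental line KB-3-1 was scored as loss of CellTiter-Glo luminescence following 72 h incubation with compound. Values come from curve fitting of normalized concentration-response data.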
DT40 TDP1 no CPT = qHTS for Inhibitors of human tyrosyl-DNA phosphodiesterase 1 (TDP1): qHTS in cells in absence of CPT; DT40 Tdp1-/- hTDP1 cells, no CPT, ATP luminescence, 48 h; Potency, µM (doses to about 46.2 µM), actives largely listed as inhibitors; hit rate 15% among 420,000; AID 686978, 2013; also: nearly all actives have a fitted effect of over 55% in size
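Chicken DT40 Tdp1-/- cells stably complemented with human TDP1 were seeded at 400 cells/well with DMSO in place of 20 nM camptothecin. After compound pinning, cells grew at least 48 hr at 37 °C; viability read by CellTiter-Glo luminescence.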
TDP1 cell CPT = growth inhibition of DT40 Tdp1-/-;hTDP1 cells with camptothecin (screen for TDP1 inhibitors); chicken DT40 Tdp1-/-;hTDP1 cells + 20 nM CPT, ATP luminescence, 48 h; Potency, µM (highest dose often 46.2 µM), most hits filed as inhibitors; hit rate 12% among 420,000; also: nearly all actives have a fitted effect of over 55% in size
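Chicken DT40 Tdp1-/- cells stably complemented with human TDP1 were seeded at 400 cells/well in medium containing 20 nM camptothecin, exposed to pin-transferred compounds, and grown at 37 °C for at least 48 hr. Viability was read as ATP luminescence.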
HT1080 IDH1KD tx = HT-1080 IDH1 knockdown cell toxicity (counter line); hit rate 2% among 360,000; AID 686971; HT-1080 IDH1 knockdown viability, ATP luminescence, 48 h; Potency, µM (doses to about 46.1 µM), actives largely listed as cytotoxic
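In this qHTS, HT-1080 cells depleted of IDH1 are exposed for 48 h at 37 °C to compound titrations. Toxicity is scored from CellTiter-Glo luminescence, with DMSO as full viability and medium alone as none.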
HT1080-NT tox = kills 2HG-producing HT-1080-NT fibrosarcoma cells. HT-1080-NT fibrosarcoma viability, CellTiter-Glo ATP luminescence, 48 h. Potency, µM (series often up to 46.1 µM), hits mostly cytotoxic. hit rate 1.6% among 360,000. AID 686970;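 also: NT is the 2HG producing partner of a matched IDH1 knockdown line; nearly all actives have a fitted effect of over 55% in size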
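Luminescent CellTiter-Glo readout after 48 hours of compound exposure at 37 degrees C defined viability of HT-1080-NT cells. Activity was normalized to DMSO wells and cell-free media wells; concentration-response curves were fitted and assigned curve classes.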
KB-V1 MDR tox = KB-V1 MDR subline cytotoxicity; AID 1347076; hit rate 3.4% among 400,000; Potency, µM (highest dose often 46.1 µM), actives largely listed as cytotoxic; KB-V1 MDR cells viability, CellTiter-Glo, 72 h; also: nearly all actives have a fitted effect of over 60% in size
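Luminescent ATP read-out (CellTiter-Glo, 10 min) measures survival of drug-selected KB-V1 MDR cells after 72 h, 37 degrees C compound exposure. Medium: phenol-red-free DMEM, 10% FBS. Values from fitted concentration-response curves.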
A number is an active result; – = inactive; ? = inconclusive; · = no result shown. Calls follow the shape of the dose curve; as a rule, active = well fitted curve in the direction sought with a large enough effect; inconclusive = small, poorly fitted or top-dose-only effect, or another doubt; inactive = no such curve, though single readings can be large; an effect the other way counts as inactive or inconclusive.

SMILES	KB-3-1 cytotox	DT40 TDP1 no CPT	TDP1 cell CPT	HT1080 IDH1KD tx	HT1080-NT tox	KB-V1 MDR tox
NC[C@@H](CC(=O)O)c1ccc(Cl)cc1	·	–	–	·	·	·
COC1C(C)OC(OC2CC(C)(O)Cc3cc4c(c(O)c32)C(=O)c2c(O)cc3c(c2C4=O)OC2OC3(C)C(O)C(N(C)C)C2O)C(OC)C1(C)OC (stereo not given)	0.461µM	0.116µM	0.082µM	16.4µM	?	–
Cc1ccc(Cn2cccc(C(=O)Nc3nc4ccc(C)cc4s3)c2=O)cc1	–	–	–	·	·	–
COC(=O)[C@@]1(C#N)[C@@H]2C=CC(C(C)=O)=CN2[C@@H](C(N)=O)[C@@H]1c1ccc(F)cc1	–	?	–	–	–	–
Cc1cnc(SCc2ccccn2)nc1C1CCCN(C(=O)c2scc3c2CCCC3)C1 (stereo not given)	·	10.3µM	11.6µM	·	·	·
CN1C[C@H](CO)C=C2c3cccc4[nH]cc(c34)C[C@H]21	–	?	3.7µM	–	–	–
N#Cc1ccc(NC(=O)CN2C(=O)NC3(CCCC3)C2=O)cc1Cl	–	?	–	–	–	–
Cc1ccc(OC(=O)N(C)C[C@@H]2OCc3cnnn3CCCC(=O)N([C@@H](C)CO)C[C@H]2C)cc1	–	–	–	–	–	–
NCCc1ccccc1	–	–	–	–	–	–
CN1CCN(c2ccc([N+](=O)[O-])c(NCc3ccco3)c2)CC1	–	?	–	–	–	11.6µM
C[C@@H]1O[C@@H](O[C@@H]2C=C3CC[C@@H]4C(CC[C@]5(C)[C@@H](c6ccc(=O)oc6)CC[C@]45O)[C@@]3(C)CC2)[C@H](O)[C@H](O)[C@H]1O (stereo not given in full)	?	0.164µM	0.164µM	0.0046µM	0.0184µM	0.0259µM
O=C1CN=C(c2ccccc2Cl)c2cc(Cl)ccc2N1Cc1cccc(Cl)c1	?	?	21µM	·	·	15µM
Cc1cnc(SCc2ccccn2)nc1C1CCCN(C(=O)c2ccc(-c3ccccc3F)cc2)C1 (stereo not given)	·	23.1µM	?	·	·	·
O[C@@H](Cc1ccncc1)C(Cl)(Cl)Cl	·	–	–	·	·	·
C=CC[C@]1(O)CC[C@H]2[C@@H]3CCC4=CCCC[C@@H]4[C@H]3CC[C@@]21C	·	–	–	·	·	·
O=C1C2C3CCC(C3)C2C(=O)N1c1ccc(OS(=O)(=O)c2ccccc2)cc1 (stereo not given)	?	?	?	–	–	9.2µM
CC(=O)[C@@]1(O)CCC2C3CC=C4C[C@@H](O)CC[C@]4(C)C3CC[C@@]21C (stereo not given in full)	–	–	–	–	–	–
CCOc1cc(C=O)ccc1O	–	–	–	–	–	–
O=C(c1ccc(Cl)cc1)C1CCCN(C2CCSCC2)C1 (stereo not given)	–	?	–	–	–	–
CCCCn1c(O)c(C(C)=NCc2ccc3c(c2)OCO3)c(=O)[nH]c1=O	–	?	?	–	–	?
CCCCCn1c(=O)c(C(=O)Nc2ncccc2C)c(O)c2ccccc21	–	?	?	20.6µM	18.4µM	5.17µM
O=c1c2ccccc2nc(CSc2ncnc3nc[nH]c23)n1-c1ccc(Cl)c(Cl)c1	–	10µM	7.1µM	–	–	–
CC(=O)N1CC2CC(C1)c1cccc(=O)n1C2 (stereo not given)	·	–	–	·	·	·
COC(=O)C1=C(c2cccc(Cl)c2)C[C@@H]2CC[C@H]1N2C(=O)NCC1CC1	–	?	16.4µM	–	–	–
c1ccc2c(CN3CCCCCCC3)c[nH]c2c1	21µM	1.5µM	0.65µM	?	–	15µM
SMILES	KB-3-1 cytotox	DT40 TDP1 no CPT	TDP1 cell CPT	HT1080 IDH1KD tx	HT1080-NT tox	KB-V1 MDR tox
O=C1NCN(c2ccccc2)C12CCN(C(c1ccccc1OC(F)(F)F)c1nnnn1C1CCCC1)CC2 (stereo not given)	?	?	?	–	–	?
CC1(Cc2ccc(C(F)(F)F)nc2)C(=O)Nc2cc(-c3ccccc3Cl)ccc21 (stereo not given)	–	?	16.4µM	?	–	–
CCOC(CN1CCN(CC(C)C(=O)c2ccccc2)CC1)c1ccccc1 (stereo not given)	·	26.6µM	?	·	·	·
O=C(CCCOc1ccc(Cl)cc1Cl)Nc1cc(S(=O)(=O)N2CCOCC2)ccc1N1CCOCC1	–	?	?	–	–	6.5µM
COc1ccccc1NC(=O)Cn1c(=O)oc2cc(S(=O)(=O)N3CCCC3)ccc21	–	?	–	–	–	?
CCN(CC)C(=O)c1ccc(NC(=O)CN2CCc3cc(OC)c(OC)cc3C2)cc1	–	–	–	–	–	–
CCCCCCCCCCCCOCCOCCOCCOCCOCCOCCOCCOCCOCCO	·	6.7µM	6.7µM	·	·	·
O=P(OC1CCCCC1)(OC1CCCCC1)C(O)c1ccc(Cl)cc1Cl (stereo not given)	–	21µM	16µM	–	–	–
C[C@H]1C(=O)O[C@H]2CCN3CC=C(COC(=O)[C@](C)(O)[C@@]1(C)O)C23 (stereo not given in full)	·	?	–	·	·	·
Cc1noc(C)c1CC(=O)N1CCCC(N2CCN(c3ccccc3F)CC2)C1 (stereo not given)	–	–	–	–	–	?
[S]=[Sb](=[S])[S][Sb](=[S])=[S]	·	–	–	·	·	·
C=CCN(CC(=O)c1sc(C(=O)OCC)nc1C)c1cccc(Br)c1	–	?	?	–	–	–
Cc1ccc(C(O)P(=O)(OC2CCCCC2)OC2CCCCC2)cc1 (stereo not given)	–	?	?	–	–	–
CN1CCCCC1c1cccnc1 (stereo not given)	·	–	–	·	·	·
N#Cc1cc2c(nc1SCC(=O)Nc1ccc(C(F)(F)F)cc1)C1CCN2CC1	·	23.1µM	13µM	·	·	·
N#Cc1cc2c(nc1SCC(=O)Nc1ccc(Cl)cc1)C1CCN2CC1	?	?	?	?	?	2.91µM
Oc1ccc2c3c1O[C@H]1[C@@H](O)C=C[C@H]4[C@H](C2)NCC[C@@]341	·	–	–	·	·	·
CC(C)CCCC(C)C1CCC2C3CC(O)[C@@]4(O)CC(O)CC[C@@]4(C)C3CC[C@@]12C (stereo not given in full)	·	18.4µM	?	·	·	·
COc1ccc(-n2nnnc2C(c2ccccc2OC(F)(F)F)N2CCC3(CC2)C(=O)NCN3c2ccccc2)cc1 (stereo not given)	?	23.1µM	18.4µM	16.4µM	?	?
